Measured values published in PubChem BioAssay.
Calls of active or inactive are those of the source.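 How the source made its calls: active means inhibition at or above 50% relative to wild type and mutant plate controls; inactive means inhibition below 50%.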

Assay: inhibitors of Chlamydomonas gravitaxis, primary screen, whole organism, Chlamydomonas reinhardtii, WT vs cilia-less mutant, absorbance, 96-well (AID 463189);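 further: 0% = wild type cc124 cells in DMSO and 100% = ciliumless bld1 mutant cells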
Details: OD600 absorbance, 2 days, at 10 µM, stronger effect = higher value

Question: Which inhibition does the source give for `O=C1C=CC(=O)C=C1` here?
Answer: -11.2% (inactive)

Question: Which inhibition does the source give for `CCN1C[C@]2(C)CC[C@H](O)[C@@]34C5C[C@@H]6[C@@H](OC)C[C@@](O)(C5[C@H]6O)[C@@H](CC23)C14` (stereo partly drawn) here?
Answer: 7.34% (inactive)

Question: For `CCCN1CCC[C@H](c2cccc(O)c2)C1`, which inhibition is on record?
Answer: 0.621% (inactive)

Question: With `CC(=O)[C@H]1CCC2C3CC[C@H]4C[C@H](O)CC[C@]4(C)C3CC[C@@]21C` (stereo partly drawn) as the molecule, how does the inhibition read?
Answer: 0.863% (inactive)

Question: Which inhibition does the source give for `Oc1cc2c(cc1O)[C@H]1c3ccccc3CN[C@@H]1CC2` here?
Answer: -2.75% (inactive)

Question: For `Clc1cccc(N2CCNCC2)c1`, which inhibition is on record?
Answer: 1.7% (inactive)

Question: With `NC(=O)c1cc(N2CC2)c([N+](=O)[O-])cc1[N+](=O)[O-]` as the molecule, how does the inhibition read?
Answer: -4% (inactive)

Question: For `Clc1cnc(Oc2ccc(Oc3ncc(Cl)cc3Cl)cc2)c(Cl)c1`, which inhibition is on record?
Answer: 2.67% (inactive)

Question: With `CCCN(CCC)C1Cc2cc(OC)c(OC)cc2C1` as the molecule, how does the inhibition read?
Answer: -11.6% (inactive)

Question: For `CC(C)NC(C)Cc1ccc(I)cc1` (stereo not drawn), which inhibition is on record?
Answer: 22.2% (inactive)

Question: With `NNC(N)=O` as the molecule, how does the inhibition read?
Answer: 1.88% (inactive)

Question: With `COc1ccc2c(c1OC)C(=O)O[C@H]2[C@@H]1c2cc3c(cc2CCN1C)OCO3` as the molecule, how does the inhibition read?
Answer: -6.11% (inactive)

Question: With `C[C@H]1C2Cc3ccc(O)cc3C1(C)CCN2CC1CC1` (stereo partly drawn) as the molecule, how does the inhibition read?
Answer: 8.28% (inactive)

Question: With `Cc1nc(-c2ccc(-c3ccc(C(=O)N4CCc5cc6c(cc54)C4(CCN(C)CC4)CO6)cc3)c(C)c2)no1` as the molecule, how does the inhibition read?
Answer: 141% (active)

Question: Which inhibition does the source give for `CCCN1CCC[C@@H]2Cc3nc(N)ncc3C[C@H]21` here?
Answer: 4.12% (inactive)

Question: Which inhibition does the source give for `O=C1NCN(c2ccccc2)C12CCN(CC1COc3ccccc3O1)CC2` (stereo not drawn) here?
Answer: 6.88% (inactive)

Question: Which inhibition does the source give for `S=C=Nc1cccc(C2(N3CCCCC3)CCCCC2)c1` here?
Answer: 10.2% (inactive)

Question: With `COC(=O)C1=CCCN(C)C1` as the molecule, how does the inhibition read?
Answer: -3.75% (inactive)

Question: Which inhibition does the source give for `CC12NC(Cc3ccccc31)c1ccccc12` (stereo not drawn) here?
Answer: 2.33% (inactive)

Question: Which inhibition does the source give for `CC(O)C(C)OC(=O)[C@@H]1C[C@@H]2c3cccc4c3c(cn4C(C)C)C[C@H]2N(C)C1` (stereo partly drawn) here?
Answer: 33.8% (inactive)

Question: For `Cn1cnc(CCN)c1`, which inhibition is on record?
Answer: 3.08% (inactive)

Question: For `O=C(OC1CCN(CCCl)CC1)C(c1ccccc1)c1ccccc1`, which inhibition is on record?
Answer: -11.2% (inactive)

Question: For `CC(Cc1ccc(O)cc1)NCC(O)c1cc(O)cc(O)c1` (stereo not drawn), which inhibition is on record?
Answer: 1.02% (inactive)

Question: Which inhibition does the source give for `CCCN(CCC)[C@H]1CCc2c(F)ccc(O)c2C1` here?
Answer: -6.79% (inactive)

Question: Which inhibition does the source give for `C[C@@H]1O[C@@H](O[C@H]2C[C@@H](O)[C@]3(CO)[C@@H]4C(CC[C@]3(O)C2)[C@@]2(O)CC[C@H](C3COC(=O)C3)[C@@]2(C)C[C@H]4O)[C@H](O)[C@H](O)[C@H]1O` (stereo partly drawn) here?
Answer: 0.796% (inactive)

Question: With `NC1CC1c1ccccc1` (stereo not drawn) as the molecule, how does the inhibition read?
Answer: 9.58% (inactive)

Question: With `CCCN(CCC)C(=O)Cc1c(-c2ccc(Cl)cc2)nc2c(Cl)cc(Cl)cn12` as the molecule, how does the inhibition read?
Answer: -9.74% (inactive)

Question: Which inhibition does the source give for `CS(=N)(=O)CC[C@H](N)C(=O)O` (stereo partly drawn) here?
Answer: 3.52% (inactive)

Question: With `CC(C)(C)NCC(O)c1ccccc1Cl` (stereo not drawn) as the molecule, how does the inhibition read?
Answer: 8.05% (inactive)

Question: With `C[N+]1(C)CCOC(O)(c2ccc(-c3ccc(C4(O)C[N+](C)(C)CCO4)cc3)cc2)C1` (stereo not drawn) as the molecule, how does the inhibition read?
Answer: 1.34% (inactive)

Question: For `Nc1ccc(CCN2CCN(c3cccc(C(F)(F)F)c3)CC2)cc1`, which inhibition is on record?
Answer: 40.5% (inactive)

Question: Which inhibition does the source give for `CCN(CC)C(=O)N[C@@H]1C[C@@H]2c3cccc4[nH]cc(c34)C[C@H]2N(C)C1` here?
Answer: 5.28% (inactive)

Question: Which inhibition does the source give for `CC1=C[C@@H]2c3cccc4[nH]cc(c34)C[C@H]2N(C)C1` here?
Answer: 69.4% (active)

Question: Which inhibition does the source give for `CCCN(CCC)CCc1ccc(O)c(O)c1` here?
Answer: 0.931% (inactive)

Question: For `NCCc1ccc(S(=O)(=O)F)cc1`, which inhibition is on record?
Answer: 0.651% (inactive)

Question: With `CCc1c(C(=O)OC)ncc2[nH]c3cc(OC)c(OC)cc3c12` as the molecule, how does the inhibition read?
Answer: 1.73% (inactive)

Question: With `COc1cc(CC(C)N)c(OC)cc1I` (stereo not drawn) as the molecule, how does the inhibition read?
Answer: -7.42% (inactive)

Question: Which inhibition does the source give for `CC(N)Cc1c[nH]c2ccc(OCc3cccs3)cc12` (stereo not drawn) here?
Answer: 5.48% (inactive)
